{
  "source": "ChEMBL document CHEMBL3988442",
  "about": "“University of Dundee, Small-Polar-MMV Screening Library” (2021)",
  "data": [
    {"tested_on": "Trypanosoma cruzi", "assay": "Trypanosoma cruzi phosphomannomutase and mannose-1-phosphate guanylyltransferase assay", "assay_type": "functional", "design": "scale not given: direction of the effect not stated beside the values", "settings": "10 µM", "units": {"Percent Effect": "%"}, "values": [
      {"smiles": "Cc1ncsc1C(=O)N(C)CCc1ccncc1", "Percent Effect": -0.564},
      {"smiles": "O=C(O)c1ccc(F)c(S(=O)(=O)Nc2c(F)cccc2-n2cccn2)c1", "Percent Effect": 2.04},
      {"smiles": "Cn1cnc2c1C(COCc1cccnc1)N(Cc1ccccn1)CC2", "note": "(stereo not given)", "Percent Effect": 7.53},
      {"smiles": "Cc1cc(CN2CCCC(C)(CO)C2)ccc1F", "note": "(stereo not given)", "Percent Effect": 2.05},
      {"smiles": "CCS(=O)(=O)CC(=O)NC(c1ccc(F)cc1)C1CCCC1", "note": "(stereo not given)", "Percent Effect": -4.58},
      {"smiles": "O=C(Nc1cccc(CN2CCOC2=O)c1)N1CCOCC1", "Percent Effect": -4.76},
      {"smiles": "CC(C)c1cc(NC(=O)c2ccc(C(=O)NC(C)(C)C)cc2)[nH]n1", "Percent Effect": -3},
      {"smiles": "CN(C)C(=O)CN1CCCCC1c1nc(N)ncc1-c1cccc(F)c1", "note": "(stereo not given)", "Percent Effect": 5.12},
      {"smiles": "CCN1CC(C(=O)NC(C)(C)CC(C)(C)C)CC1=O", "note": "(stereo not given)", "Percent Effect": 4.4},
      {"smiles": "CC(C)CS(=O)(=O)CC(=O)N(C)Cc1ccc(OC(F)F)cc1", "Percent Effect": -1.74},
      {"smiles": "Cc1ccc(C(=O)Nc2cn[nH]c2)cn1", "Percent Effect": -1.13},
      {"smiles": "CSc1nccn1-c1cccc(C(=O)NCc2nnc(C)n2C)c1", "Percent Effect": 4.01},
      {"smiles": "CN(Cc1cnn(C)c1)C(=O)Cn1c(CS(C)(=O)=O)nc2ccccc21", "Percent Effect": -3.6},
      {"smiles": "CC1CN(Cc2nccn2C)CCN1c1ccc2nncn2n1", "note": "(stereo not given)", "Percent Effect": 5.62},
      {"smiles": "O=C(CCn1cccn1)N1CCN(CC(F)F)CC1", "Percent Effect": -0.836},
      {"smiles": "Cc1noc(C(C)C)c1C(=O)N1CCCN(Cc2cscn2)CC1", "Percent Effect": 2.25},
      {"smiles": "CS(=O)(=O)CCNC(=O)C1(c2cccc(Cl)c2)CCCCC1", "Percent Effect": -1.46},
      {"smiles": "CCc1n[nH]c(C2CN(C(=O)c3ccsc3)CCO2)n1", "note": "(stereo not given)", "Percent Effect": -0.686},
      {"smiles": "CN(C)C(=O)N1C[C@@H]2CC[C@H](C1)N(C(=O)CCCn1cncn1)C2", "Percent Effect": 1.74},
      {"smiles": "CN1CCN(C2CCN(CC(=O)NCC(F)(F)F)CC2)C1=O", "Percent Effect": 7.46}
    ]}
  ]
}
